Hit rate of the full screen: of about 5,500 compounds, about 2,000 (36%) were called active. About 18% were inconclusive and are not listed. Cut-off read from the data, not from the text of the source: active = normalized growth mostly below about 0.91 (no sharp cut-off); inconclusive = no clear call, values can overlap the other calls; inactive = mostly above about 0.92. The list shows a part of the results.
Experiment: chemical genetic growth profiling, strain panel (AID 1159580);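 note: tested at 20 µM; growth read once vehicle control cultures reached saturation at 30 °C; 1 = growth at the plate median or of vehicle wells; lower values mean less growth of the strain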
Conditions: S. cerevisiae deletion strains, growth OD
[1] = locus YAL021C, strain ccr4, stronger effect = lower value
[2] = locus YAL026C, strain drs2, stronger effect = lower value
[3] = locus YAL030W, strain snc1, stronger effect = lower value
[4] = locus YAL040C, strain CLN3, stronger effect = lower value
[5] = locus YBL061C, strain skt5, stronger effect = lower value
[6] = locus YBR009C, strain hhf1, stronger effect = lower value
[7] = locus YBR023C, strain chs3, stronger effect = lower value
[8] = locus YBR171W, strain sec66, stronger effect = lower value
[9] = locus YBR231C, strain swc5, stronger effect = lower value
[10] = locus YBR279W, strain paf1, stronger effect = lower value
[11] = locus YCL011C, strain gbp2, stronger effect = lower value
[12] = locus YCL016C, strain dcc1, stronger effect = lower value
[13] = locus YCL061C, strain MRC1 (second series), stronger effect = lower value
[14] = locus YCL069W, strain vba3, stronger effect = lower value
[15] = locus YCR088W, strain abp1, stronger effect = lower value
[16] = locus YDL005C, strain med2, stronger effect = lower value
[17] = locus YDL040C, strain nat1, stronger effect = lower value
[18] = locus YDR001C, strain nth1, stronger effect = lower value
[19] = locus YDR069C, strain doa4, stronger effect = lower value
[20] = locus YDR137W, strain rgp1, stronger effect = lower value
[21] = locus YDR150W, strain NUM1, stronger effect = lower value
[22] = locus YDR159W, strain sac3, stronger effect = lower value
[23] = locus YDR297W, strain sur2, stronger effect = lower value
[24] = locus YDR334W, strain swr1, stronger effect = lower value
[25] = locus YDR335W, strain msn5, stronger effect = lower value
[26] = locus YDR363W, strain ESC2, stronger effect = lower value
[27] = locus YDR392W, strain spt3, stronger effect = lower value
[28] = locus YEL003W, strain gim4, stronger effect = lower value
[29] = locus YEL037C, strain rad23, stronger effect = lower value
[30] = locus YEL061C, strain CIN8 (second series), stronger effect = lower value
[31] = locus YER002W, strain NOP16, stronger effect = lower value
[32] = locus YER015W, strain faa2, stronger effect = lower value
[33] = locus YER016W, strain bim1, stronger effect = lower value
[34] = locus YER111C, strain swi4, stronger effect = lower value
[35] = locus YER155C, strain BEM2 (second series), stronger effect = lower value
[36] = locus YFR010W, strain ubp6, stronger effect = lower value
[37] = locus YGL167C, strain pmr1, stronger effect = lower value
[38] = locus YGL173C, strain kem1, stronger effect = lower value
[39] = locus YGL227W, strain vid30, stronger effect = lower value
[40] = locus YGL240W, strain doc1, stronger effect = lower value
[41] = locus YGL253W, strain hxk2, stronger effect = lower value
[42] = locus YGR078C, strain PAC10, stronger effect = lower value
[43] = locus YHR013C, strain ard1, stronger effect = lower value
[44] = locus YHR027C, strain rpn1, stronger effect = lower value
[45] = locus YHR030C, strain SLT2, stronger effect = lower value
[46] = locus YHR079C, strain IRE1, stronger effect = lower value
[47] = locus YHR142W, strain chs7, stronger effect = lower value
[48] = locus YJL092W, strain hpr5, stronger effect = lower value
[49] = locus YJL095W, strain BCK1 (second series), stronger effect = lower value
[50] = locus YJL095W, strain BCK1, stronger effect = lower value
[51] = locus YJL115W, strain asf1, stronger effect = lower value
[52] = locus YJL129C, strain trk1, stronger effect = lower value
[53] = locus YJL154C, strain vps35, stronger effect = lower value
[54] = locus YJL164C, strain tpk1, stronger effect = lower value
[55] = locus YJL166W, strain qcr8, stronger effect = lower value
[56] = locus YJR066W, strain TOR1, stronger effect = lower value
[57] = locus YJR075W, strain HOC1, stronger effect = lower value
[58] = locus YKL160W, strain elf1, stronger effect = lower value
[59] = locus YKR026C, strain gcn3, stronger effect = lower value
[60] = locus YKR091W, strain srl3, stronger effect = lower value
[61] = locus YLL001W, strain dnm1, stronger effect = lower value
[62] = locus YLL026W, stronger effect = lower value
[63] = locus YLL041C, strain sdh2, stronger effect = lower value
[64] = locus YLR027C, strain aat2, stronger effect = lower value
[65] = locus YLR113W, strain HOG1, stronger effect = lower value
[66] = locus YLR221C, strain rsa3, stronger effect = lower value
[67] = locus YLR258W, strain gsy2, stronger effect = lower value
[68] = locus YLR262C, strain YPT6 (second series), stronger effect = lower value
[69] = locus YLR320W, strain mms22, stronger effect = lower value
[70] = locus YLR342W, strain FKS1, stronger effect = lower value
[71] = locus YLR357W, strain rsc2, stronger effect = lower value
[72] = locus YLR370C, strain arc18, stronger effect = lower value
[73] = locus YLR384C, strain iki3, stronger effect = lower value
[74] = locus YML120C, strain ndi1, stronger effect = lower value
[75] = locus YMR058W, strain fet3, stronger effect = lower value
[76] = locus YMR125W, strain sto1, stronger effect = lower value
[77] = locus YMR129W, stronger effect = lower value
[78] = locus YMR205C, strain PFK2, stronger effect = lower value
[79] = locus YMR231W, strain pep5, stronger effect = lower value
[80] = locus YMR307W, strain GAS1, stronger effect = lower value
[81] = locus YNL071W, strain lat1, stronger effect = lower value
[82] = locus YNL153C, strain GIM3, stronger effect = lower value
[83] = locus YNL175C, strain NOP13, stronger effect = lower value
[84] = locus YNL183C, strain NPR1, stronger effect = lower value
[85] = locus YNL197C, strain WHI3, stronger effect = lower value
[86] = locus YNL209W, strain ssb2, stronger effect = lower value
[87] = locus YNL224C, strain SQS1, stronger effect = lower value
[88] = locus YNL248C, strain rpa49, stronger effect = lower value
[89] = locus YNL322C, strain KRE1 (second series), stronger effect = lower value
[90] = locus YNL322C, strain KRE1, stronger effect = lower value
[91] = locus YNR049C, strain mso1, stronger effect = lower value
[92] = locus YOR001W, strain rrp6, stronger effect = lower value
[93] = locus YOR070C, strain gyp1, stronger effect = lower value
[94] = locus YOR080W, strain dia2, stronger effect = lower value
[95] = locus YOR083W, strain WHI5 (second series), stronger effect = lower value
[96] = locus YOR083W, strain WHI5, stronger effect = lower value
[97] = locus YOR106W, strain vam3, stronger effect = lower value
[98] = locus YOR231W, strain MKK1, stronger effect = lower value
[99] = locus YOR265W, strain rbl2, stronger effect = lower value
[100] = locus YOR270C, strain vph1, stronger effect = lower value
[101] = locus YOR290C, strain snf2, stronger effect = lower value
[102] = locus YPL051W, strain arl3, stronger effect = lower value
[103] = locus YPL055C, strain LGE1, stronger effect = lower value
[104] = locus YPL078C, strain atp4, stronger effect = lower value
[105] = locus YPL106C, strain sse1, stronger effect = lower value
[106] = locus YPL240C, strain hsp82, stronger effect = lower value
[107] = locus YPL241C, strain CIN2, stronger effect = lower value
[108] = locus YPL256C, strain CLN2, stronger effect = lower value

Measured: normalized growth

Cc1cn[nH]c1
active: locus YDR195W, strain ref2 1.16 [resistant]
inactive: [1] 1.05 | [2] 1.02 | [3] 1.03 | [4] 0.992 | [5] 1.02 | [6] 1.02 | [7] 1.03 | [8] 1.04 | [9] 1.04 | [10] 1.02 | [11] 1.02 | [12] 1.02 | [13] 0.99 | [14] 1.03 | [15] 1.01 | [16] 1.03 | [17] 1.01 | [18] 1.01 | [19] 1.06 | [20] 1.01 | [21] 0.986 | [22] 0.99 | [23] 1.02 | [24] 1.03 | [25] 1.02 | [26] 1.02 | [27] 1.1 | [28] 1.02 | [29] 1.01 | [30] 1.01 | [31] 1.01 | [32] 1.02 | [33] 1.01 | [34] 1.02 | [35] 1.13 | [36] 1.05 | [37] 1.02 | [38] 1.01 | [39] 1.01 | [40] 1.05 | [41] 1.01 | [42] 0.984 | [43] 1.1 | [44] 1.03 | [45] 0.971 | [46] 0.962 | [47] 1.06 | [48] 1.02 | [49] 1.02 | [50] 1.03 | [51] 1.01 | [52] 1.06 | [53] 1.02 | [54] 1.03 | [55] 1.03 | [56] 0.924 | [57] 1.02 | [58] 1.01 | [59] 1.01 | [60] 1.02 | [61] 1.02 | [62] 1.02 | [63] 1.02 | [64] 1.01 | [65] 1.02 | [66] 1.02 | [67] 1.03 | [68] 1.02 | [69] 1.08 | [70] 1.03 | [71] 1.09 | [72] 1.03 | [73] 1.01 | [74] 1.01 | [75] 1.03 | [76] 1.03 | [77] 1.01 | [78] 1.08 | [79] 1.02 | [80] 1 | [81] 1.06 | [82] 1.02 | [83] 0.994 | [84] 0.934 | [85] 0.996 | [86] 1.02 | [87] 1.02 | [88] 1.02 | [89] 1.02 | [90] 0.974 | [91] 1.01 | [92] 1.03 | [93] 1.02 | [94] 1.04 | [95] 1.01 | [96] 1.02 | [97] 1.03 | [98] 0.985 | [99] 1.02 | [100] 1.08 | [101] 1.03 | [102] 1.02 | [103] 1.02 | [104] 1.04 | [105] 1.1 | [106] 1.01 | [107] 0.981 | [108] 0.938

Cc1scc2c1N(C(=O)CN1CCN(C)CC1)c1ccccc1NC2=O
inactive: locus YAL013W, strain DEP1, stronger effect = lower value 0.967 | [1] 0.984 | [2] 0.972 | [3] 0.939 | [4] 0.985 | [5] 0.963 | [6] 0.989 | [7] 0.947 | [8] 0.954 | [9] 0.972 | [10] 0.958 | [11] 0.954 | [12] 0.975 | [13] 1 | [14] 0.971 | [15] 0.969 | [16] 0.956 | [17] 0.967 | [18] 0.948 | [19] 0.922 | [20] 0.941 | [21] 0.998 | [22] 0.94 | locus YDR195W, strain ref2 0.899 | [23] 0.974 | [24] 0.943 | [25] 0.955 | [26] 0.984 | [27] 1.01 | [28] 0.976 | [29] 0.957 | [30] 0.96 | [31] 1 | [32] 0.974 | [33] 0.967 | [34] 0.965 | [35] 0.939 | [36] 0.95 | [37] 0.943 | [38] 0.978 | [39] 0.947 | [40] 0.966 | [41] 0.965 | [42] 0.996 | [43] 0.967 | [44] 0.966 | [45] 1.08 | [46] 1.1 | [47] 0.942 | [48] 0.965 | [49] 0.96 | [50] 1.11 | [51] 0.952 | [52] 0.948 | [53] 0.961 | [54] 0.995 | [55] 0.949 | locus YJL187C, strain SWE1, stronger effect = lower value 0.968 | [56] 0.962 | [57] 0.979 | [58] 0.981 | [59] 0.96 | [60] 0.977 | [61] 0.968 | [62] 0.949 | [63] 0.968 | [64] 0.977 | [65] 0.977 | [66] 0.995 | [67] 0.963 | [68] 0.962 | [69] 1 | [70] 0.98 | [71] 0.948 | [72] 0.945 | [73] 0.962 | [74] 0.964 | [75] 0.952 | [76] 0.948 | [77] 0.982 | [78] 0.967 | [79] 0.972 | locus YMR263W, strain SAP30, stronger effect = lower value 0.989 | [80] 0.981 | [81] 0.979 | [82] 1 | [83] 1.02 | [84] 0.938 | [85] 0.979 | [86] 0.973 | [87] 1.02 | [88] 0.964 | [89] 0.967 | [90] 0.972 | [91] 0.962 | [92] 0.972 | [93] 0.984 | [94] 0.958 | [95] 0.995 | [96] 0.982 | [97] 0.948 | [98] 1.05 | [99] 0.965 | [100] 0.866 | [101] 0.974 | [102] 0.985 | [103] 0.962 | [104] 0.957 | [105] 0.936 | [106] 0.979 | [107] 1 | [108] 1.1
